The source made the active and inactive calls. How the source made its calls: active means hit-call score of the fitted dose curve at least 0.9, where 1 is the maximum; inactive means score below 0.9.
Each compound was assayed on Glutamate-cysteine ligase regulatory (GCLM), GCLM (gene 2730) (assay: LTEA_HepaRG_GCLM: Life Technologies and Expression Analysis (LTEA) Assay for Glutamate-cysteine ligase regulatory (GCLM) using HepaRG (AID 2283500)). Conditions: mRNA level, 48 h; actives raise or lower the signal.
Outline: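 Differentiated human HepaRG cells exposed 48 h in serum-free induction medium to 8-point half-log concentrations (top 100 uM, 0.5% DMSO), in duplicate. GCLM mRNA quantified by qRT-PCR, normalized to ACTB, GAPDH, POLR2A; bidirectional fitting versus DMSO.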
For `CCCCC(CC)COC(=O)CCCCCCCC(=O)OCC(CC)CCCC` (configuration not stated), the outcome was “inactive”. `C=CCc1ccc(OC)c(OC)c1` was tested, and the outcome was “inactive”. With `CC(=O)O` the outcome was “inactive”. With `CC(C)(O)c1ccc(CNC(=O)c2cccnc2Oc2ccc(F)cc2)cc1` the outcome was “inactive”. For `NC1CCCCC1`, the outcome was “inactive”. For `CC(=O)O[C@]1(C(C)=O)CC[C@H]2[C@@H]3C=C(Cl)C4=CC(=O)[C@@H]5C[C@@H]5[C@]4(C)[C@H]3CC[C@@]21C`, the outcome was “inactive”. `O=C(NS(=O)(=O)/C=C/c1cccs1)c1ccc(F)cc1Br` was tested, and the outcome was “inactive”. `O=C(O)c1cccnc1` was tested, and the outcome was “inactive”. In the case of `O=C(Oc1ccccc1)c1cccc(C(=O)Oc2ccccc2)c1`, the outcome is reported as “inactive”. For `CCCC(=O)O`, the outcome was “inactive”. In the case of `COC(=O)CCC(=O)OC`, the outcome is reported as “inactive”. For `CC(=O)OCC(COC(C)=O)OC(C)=O`, the outcome was “inactive”. With `O=C1CCCCC1` the outcome was “inactive”. In the case of `CC(COCC(C)OC(=O)c1ccccc1)OC(=O)c1ccccc1` (configuration not stated), the outcome is reported as “inactive”. `CC(C)COC(=O)CCCCC(=O)OCC(C)C` was tested, and the outcome was “inactive”. With `CC(C)c1cccc(C(C)C)c1` the outcome was “inactive”. With `C/C=C/c1ccc(OC)cc1` the outcome was “inactive”. With `CN(C)CCCN(C)CCCN(C)C` the outcome was “inactive”. In the case of `CCOCCOCCO`, the outcome is reported as “inactive”. In the case of `CCCCC(CC)COP(=O)(OCC(CC)CCCC)OCC(CC)CCCC` (configuration not stated), the outcome is reported as “inactive”. With `CCCCCCCCCCCCCCCCO` the outcome was “inactive”. For `CC(N)=O`, the outcome was “inactive”. For `CCCCCCC(CCCCCCCCCCC(=O)OCC(COC(C)=O)OC(C)=O)OC(C)=O` (configuration not stated), the outcome was “inactive”. For `NC(=Nc1ccccc1)Nc1ccccc1`, the outcome was “inactive”. For `Cc1cn([C@H]2C=C[C@@H](CO)O2)c(=O)[nH]c1=O`, the outcome was “inactive”. In the case of `CCCCCCCC(=O)OC`, the outcome is reported as “inactive”. `CCCCC(CC)CO` (configuration not stated) was tested, and the outcome was “inactive”. In the case of `O=C(N[C@@H](c1ccccc1)[C@@H]1CCCCN1)c1cccc(C(F)(F)F)c1Cl`, the outcome is reported as “inactive”. `CCN(CC)CCOc1ccc(C(=C(Cl)c2ccccc2)c2ccccc2)cc1` was tested, and the AC50 was 78 µM (active).

These compounds were tested on Glutathione S-transferase M3 (GSTM3), GSTM3 (gene 2947) (assay: LTEA_HepaRG_GSTM3: Life Technologies and Expression Analysis (LTEA) Assay for Glutathione S-transferase M3 (GSTM3) using HepaRG (AID 2283501)). Conditions: mRNA level, 48 h; actives raise or lower the signal.
Outline: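 GSTM3 transcript levels came from Fluidigm TaqMan qRT-PCR normalized to three housekeeping genes, fitted in both directions against DMSO. HepaRG cultures received chemicals for 48 h in serum-free induction medium (0.5% DMSO), 8 half-log concentrations up to 100 uM, duplicate.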
With `CCCCC(CC)COC(=O)CCCCCCCC(=O)OCC(CC)CCCC` (configuration not stated) the outcome was “inactive”. With `C=CCc1ccc(OC)c(OC)c1` the outcome was “inactive”. With `CC(=O)O` the outcome was “inactive”. `CC(C)(O)c1ccc(CNC(=O)c2cccnc2Oc2ccc(F)cc2)cc1` was tested, and the outcome was “inactive”. With `NC1CCCCC1` the outcome was “inactive”. With `CC(=O)O[C@]1(C(C)=O)CC[C@H]2[C@@H]3C=C(Cl)C4=CC(=O)[C@@H]5C[C@@H]5[C@]4(C)[C@H]3CC[C@@]21C` the outcome was “inactive”. With `O=C(NS(=O)(=O)/C=C/c1cccs1)c1ccc(F)cc1Br` the outcome was “inactive”. In the case of `O=C(O)c1cccnc1`, the outcome is reported as “inactive”. In the case of `O=C(Oc1ccccc1)c1cccc(C(=O)Oc2ccccc2)c1`, the outcome is reported as “inactive”. In the case of `CCCC(=O)O`, the outcome is reported as “inactive”. In the case of `COC(=O)CCC(=O)OC`, the outcome is reported as “inactive”. For `CC(=O)OCC(COC(C)=O)OC(C)=O`, the outcome was “inactive”. For `O=C1CCCCC1`, the outcome was “inactive”. `CC(COCC(C)OC(=O)c1ccccc1)OC(=O)c1ccccc1` (configuration not stated) was tested, and the outcome was “inactive”. In the case of `CC(C)COC(=O)CCCCC(=O)OCC(C)C`, the outcome is reported as “inactive”. `CC(C)c1cccc(C(C)C)c1` was tested, and the outcome was “inactive”. In the case of `C/C=C/c1ccc(OC)cc1`, the outcome is reported as “inactive”. With `CN(C)CCCN(C)CCCN(C)C` the outcome was “inactive”. `CCOCCOCCO` was tested, and the outcome was “inactive”. For `CCCCC(CC)COP(=O)(OCC(CC)CCCC)OCC(CC)CCCC` (configuration not stated), the outcome was “inactive”. For `CCCCCCCCCCCCCCCCO`, the outcome was “inactive”. For `CC(N)=O`, the outcome was “inactive”. `CCCCCCC(CCCCCCCCCCC(=O)OCC(COC(C)=O)OC(C)=O)OC(C)=O` (configuration not stated) was tested, and the outcome was “inactive”. In the case of `NC(=Nc1ccccc1)Nc1ccccc1`, the outcome is reported as “inactive”. In the case of `Cc1cn([C@H]2C=C[C@@H](CO)O2)c(=O)[nH]c1=O`, the outcome is reported as “inactive”. For `CCCCCCCC(=O)OC`, the outcome was “inactive”. In the case of `CCCCC(CC)CO` (configuration not stated), the outcome is reported as “inactive”. For `O=C(N[C@@H](c1ccccc1)[C@@H]1CCCCN1)c1cccc(C(F)(F)F)c1Cl`, the outcome was “inactive”. In the case of `CCN(CC)CCOc1ccc(C(=C(Cl)c2ccccc2)c2ccccc2)cc1`, the outcome is reported as “inactive”.

What follows are compounds tested on Heat shock 70 kDa protein 1 (HSPA1A), gene 3303 (assay: LTEA_HepaRG_HSPA1A: Life Technologies and Expression Analysis (LTEA) Assay for Heat shock 70 kDa protein 1 (HSPA1A) using HepaRG (AID 2283502)). Conditions: mRNA level, 48 h; actives raise or lower the signal.
Outline: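 Differentiated human HepaRG cells in serum-free induction medium were exposed in duplicate for 48 h to eight concentrations (top 100 uM, half-log steps, 0.5% DMSO). HSPA1A mRNA was quantified by qRT-PCR, normalized to ACTB, GAPDH and POLR2A, and fitted bidirectionally against DMSO.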
In the case of `CCCCC(CC)COC(=O)CCCCCCCC(=O)OCC(CC)CCCC` (configuration not stated), the outcome is reported as “inactive”. `C=CCc1ccc(OC)c(OC)c1` was tested, and the outcome was “inactive”. `CC(=O)O` was tested, and the outcome was “inactive”. `CC(C)(O)c1ccc(CNC(=O)c2cccnc2Oc2ccc(F)cc2)cc1` was tested, and the outcome was “inactive”. `NC1CCCCC1` was tested, and the outcome was “inactive”. `CC(=O)O[C@]1(C(C)=O)CC[C@H]2[C@@H]3C=C(Cl)C4=CC(=O)[C@@H]5C[C@@H]5[C@]4(C)[C@H]3CC[C@@]21C` was tested, and the AC50 was 83.4 µM (active). In the case of `O=C(NS(=O)(=O)/C=C/c1cccs1)c1ccc(F)cc1Br`, the outcome is reported as “inactive”. `O=C(O)c1cccnc1` was tested, and the outcome was “inactive”. For `O=C(Oc1ccccc1)c1cccc(C(=O)Oc2ccccc2)c1`, the outcome was “inactive”. `CCCC(=O)O` was tested, and the outcome was “inactive”. With `COC(=O)CCC(=O)OC` the outcome was “inactive”. For `CC(=O)OCC(COC(C)=O)OC(C)=O`, the outcome was “inactive”. `O=C1CCCCC1` was tested, and the outcome was “inactive”. With `CC(COCC(C)OC(=O)c1ccccc1)OC(=O)c1ccccc1` (configuration not stated) the outcome was “inactive”. With `CC(C)COC(=O)CCCCC(=O)OCC(C)C` the outcome was “inactive”. `CC(C)c1cccc(C(C)C)c1` was tested, and the outcome was “inactive”. In the case of `C/C=C/c1ccc(OC)cc1`, the outcome is reported as “inactive”. With `CN(C)CCCN(C)CCCN(C)C` the outcome was “inactive”. `CCOCCOCCO` was tested, and the outcome was “inactive”. `CCCCC(CC)COP(=O)(OCC(CC)CCCC)OCC(CC)CCCC` (configuration not stated) was tested, and the outcome was “inactive”. For `CCCCCCCCCCCCCCCCO`, the outcome was “inactive”. For `CC(N)=O`, the outcome was “inactive”. With `CCCCCCC(CCCCCCCCCCC(=O)OCC(COC(C)=O)OC(C)=O)OC(C)=O` (configuration not stated) the outcome was “inactive”. With `NC(=Nc1ccccc1)Nc1ccccc1` the outcome was “inactive”. `Cc1cn([C@H]2C=C[C@@H](CO)O2)c(=O)[nH]c1=O` was tested, and the outcome was “inactive”. `CCCCCCCC(=O)OC` was tested, and the outcome was “inactive”. With `CCCCC(CC)CO` (configuration not stated) the outcome was “inactive”. With `O=C(N[C@@H](c1ccccc1)[C@@H]1CCCCN1)c1cccc(C(F)(F)F)c1Cl` the AC50 was 50 µM (active). With `CCN(CC)CCOc1ccc(C(=C(Cl)c2ccccc2)c2ccccc2)cc1` the outcome was “inactive”.

From PubChem BioAssay (EPA / NIEHS)
